Assay outcomes deposited in PubChem by National Center for Advancing Translational Sciences (NCATS).
TbPYK inhibitor: inhibitors of Trypanosoma brucei pyruvate kinase | Potency, µM (top dose mostly 76.8 µM), inactives show top-dose activity, negative = inhibition, usual class: inhibitors | TbPYK enzyme, Kinase-Glo Plus ATP luminescence, 45 min | Q57TT1 | 410,000 tested, 0.12% active; note: % is set by controls: 0 for no effect and ±100 for the full control effect; nearly all actives have a fitted effect of over 50% in size
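Quantitative HTS: titrated library compounds versus trypanosomal pyruvate kinase in TEA buffer (pH 7.2) containing KCl, MgCl2, BSA and Tween-20. Reactions were initiated with ADP, 130 uM final. Kinase-Glo Plus luminescence was read after 45 min at RT.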
RE007 growth inh: less growth of the S. pombe RE007 Vpr strain. 360,000 tested, 0.21% active. AID 651644. S. pombe RE007 Vpr strain, BacTiter-Glo ATP luminescence, 24 h. Potency, µM (top dose mostly 92.2 µM), without a hit: top-dose activity change, negative = less growth, usual class: inhibitors; active = well fitted falling curve with a large enough effect; inconclusive = small, poorly fitted or top-dose-only effect; inactive = no such curve, though single readings can be large or run the other way; note: % is set by controls: 0 for no effect and ±100 for the full control effect; nearly all actives have a fitted effect of over 50% in size
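Fission yeast strain RE007, carrying one chromosomally integrated HIV-1 vpr copy, was seeded at OD 0.01 in PMG+AL medium with 23 nL pinned compound. After 24 h at 30 °C and 99% humidity, viability was read by BacTiter-Glo luminescence.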
LmPK inh: LmPK (Leishmania mexicana) enzyme inhibition; Q27686; purified LmPK, Kinase-Glo ATP luminescence, 1 h; Potency, µM (highest dose often 57.5 µM), inactives show at the highest dose activity change, negative = inhibition, usual class: inhibitors; 290,000 tested, 0.37% active; AID 1721; note: % is set by controls: 0 for no effect and ±100 for the full control effect
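0.1 nM LmPK, 0.5 mM PEP, 0.1 mM ADP; 50 mM imidazole pH 7.2, 7 mM MgCl2, 50 mM KCl; 1 h RT. Kinase-Glo luminescence readout, normalized to no-enzyme (full inhibition) and uninhibited wells.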
SARS PLP yeast: SARS-CoV PLP inhibition in yeast; S. cerevisiae expressing SARS-CoV PLpro, growth rescue; Potency, µM (highest dose often 32.9 µM), for the others: top-dose activity, positive = growth rescue, actives largely listed as activators; 330,000 tested, 0.19% active; AID 485353; calls by dose curve; note: 0% is about no effect; nearly all actives have a fitted effect of over 55% in size
Giardia FBPA inh: blocks Giardia fructose-bisphosphate aldolase activity; A8B2U2; purified Giardia FBPA; Potency, µM (top dose mostly 59.6 µM), for the others: at the highest dose activity, negative = inhibition, actives largely listed as inhibitors; 290,000 tested, 0.71% active; AID 2451; note: % is set by controls: 0 for no effect and ±100 for the full control effect; nearly all actives have a fitted effect of over 55% in size
Target sequence (A8B2U2 whole entry, looked up): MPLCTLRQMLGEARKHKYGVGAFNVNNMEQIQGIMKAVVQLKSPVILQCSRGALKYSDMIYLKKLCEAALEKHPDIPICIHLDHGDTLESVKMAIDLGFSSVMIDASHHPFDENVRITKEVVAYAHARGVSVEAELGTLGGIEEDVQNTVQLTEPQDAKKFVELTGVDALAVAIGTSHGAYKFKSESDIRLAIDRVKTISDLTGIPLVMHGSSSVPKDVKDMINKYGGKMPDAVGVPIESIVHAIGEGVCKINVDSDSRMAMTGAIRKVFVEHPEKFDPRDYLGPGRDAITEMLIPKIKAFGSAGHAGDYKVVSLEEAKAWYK
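Giardia FBPA (40 nM reagent) was preincubated 10 min at RT with compound (up to 57.5 uM final), then substrate plus GAPDH/TPI/NAD/arsenate coupling system with diaphorase/resazurin was added; resorufin fluorescence (525/598 nm) was read after 20 min.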
* hit, by the source's call; u = inconclusive; x = no result given; [ ] = remark or other dose. An excerpt weighted towards active compounds, which were near 1.1% of everything screened. Unless noted, calls come from the whole dose curve; as a rule, active = well fitted curve in the direction sought with a large enough effect; inconclusive = small, poorly fitted or top-dose-only effect, or another doubt; inactive = no such curve, though single readings can be large; an effect the other way counts as inactive or inconclusive. Potency is the fitted concentration of half-maximal effect.

SMILES	TbPYK inhibitor	RE007 growth inh	LmPK inh	SARS PLP yeast	Giardia FBPA inh
O/N=C/c1cc(Br)ccc1OCc1ccccc1F	0.0%	39.8µM*	x	x	x
S=C(Nc1ccc(Oc2ccc(NC(=S)NC3CCCCC3)cc2)cc1)NC1CCCCC1	-26.9%	3.5%	1.1%	11.2µM*	2.3%
COCCNc1cc(C)nc2cc(-c3ccc(C)cc3)nn12	-0.5%	u	0.8%	-6.9%	-12.2%
CCN(CC)C(=O)c1sc(NC(=O)C(C)Sc2nc(-c3ccccc3)cc(C(F)(F)F)n2)c(C(=O)OC)c1C (stereo unspecified)	3.7%	x	x	x	x
O=C(NCCC1=CCCCC1)c1ccc2c(c1)N(Cc1ccc(Cl)cc1)C(=O)c1ccccc1S2=O (stereo unspecified)	-4.4%	x	x	x	x
O=C(O)c1ccccc1NC(c1ccccc1)c1ccc2cccnc2c1O (stereo unspecified)	151.0%	-8.8%	x	x	x
CN(C)CC(C(=O)c1ccccc1)c1ccccc1 (stereo unspecified)	-5.9%	39.8µM*	0.3%	-16.7%	-11.8%
Cc1ccc(-n2c(-c3cccnc3)n[nH]c2=S)c(C)c1	x	5.1%[3.69 µM]	12.6µM*	6.5%	-20.4%
Cc1c(C(=O)NC(C)c2ccccc2)sc2nc3n(c(=O)c12)CCCC3 (stereo unspecified)	-6.8%	x	x	x	x
Cc1occc1C(=O)Nc1cc(C(C)(C)C)on1	u	-26.2%	12.6µM*	-5.3%	1.3%
Cc1csc(NC(=O)c2cccc(C)c2C)n1	-8.8%	0.4%	-5.4%	1.5%	-2.7%
Cc1nnc(C)n1/N=C/c1ccc(O)cc1	0.6%	15.8%	0.0%	-0.1%	-5.1%
CC(=O)N1CCc2cc([N+](=O)[O-])ccc21	4.0%	15.8%	x	x	x
Cc1cccc(-n2c(SCC(=O)Nc3ccc(C)c(C)c3)nc3n[nH]c(C)c3c2=N)c1	-5.6%	x	x	x	x
CN(C)C(=O)Oc1ccc(-c2cn3cc(Cl)ccc3n2)cc1	-11.1%	-16.7%	12.6µM*	-44.1%	-18.4%
Cc1ccc(NC(=O)c2ccc(CN3CCN(C)CC3)cc2)cc1Nc1nc(-c2cccnc2)cs1	0.0%	x	x	x	x
Cc1c(C(=O)Oc2cccc3cccnc23)oc2ccccc12	3.6%	39.8µM*	1.5%	-5.8%	u
COc1ccc(/C=N/Nc2ncccc2[N+](=O)[O-])c(OC)c1	u	-8.9%	25.1µM*	0.6%	-16.5%
COc1cccc(-n2c(-c3cccc(S(=O)(=O)N(C)C)c3)n[nH]c2=S)c1	7.08µM*	6.3%	3.5%	-0.3%	-8.2%
O=c1oc2ccccc2c(Nc2ccccc2O)c1[N+](=O)[O-]	7.1%	-5.7%	-3.7%	-3.9%	-0.2%
O=C(O)CSc1cc(NS(=O)(=O)c2ccc(Cl)cc2)c2ccccc2c1O	u	u	u	-12.0%	3.98µM*
CN1c2ccccc2C(C)(C)C12C=Nc1c(ccc3ccccc13)O2 (stereo unspecified)	-0.6%	u	1.2%	-9.0%	11.2µM*
CCOC(=O)C1=C(C)N(c2ccccc2)C(=O)/C1=C\c1ccco1	-3.0%	-2.7%	3.1%	-0.6%	5.3%
O=C1c2ccccc2C(=O)N1/N=C/c1ccc(O)c(O)c1O	u	-7.8%	-7.4%	u	7.92µM*
COc1ccc(C2c3c(n(C)c4ccccc34)C(=O)N2CC(=O)Nc2ccc(C)cc2Cl)cc1 (stereo unspecified)	0.4%[15.4 µM]	x	x	x	x
SMILES	TbPYK inhibitor	RE007 growth inh	LmPK inh	SARS PLP yeast	Giardia FBPA inh
CCCOc1ccc(CCc2n[nH]c(=S)n2Cc2ccccc2)cc1	u	22.1%	u	20.2%	-5.4%
Cc1[nH]c2ccc(-c3n[nH]c(=S)n3-c3ccccc3)cc2c1C	u	6.4%	u	-0.4%	13.4%
Cc1ccc(NC(=O)CNCc2ccc(Cl)cc2Cl)cc1S(=O)(=O)N(C)C	3.6%	-7.8%	1.8%	0.1%	u
COc1cccc(-n2c(-c3ccc4[nH]c(C)c(C)c4c3)n[nH]c2=S)c1	7.94µM*	-2.4%	-4.1%	0.7%	9.3%
Cc1cccc(NC(=O)N2CCC(CN3CCOCC3)CC2)c1C	1.9%	x	x	x	x
CCOC(=O)Cc1csc(NC(=O)c2ccoc2C)n1	-27.0%	-29.7%	14.1µM*	-8.5%	0.7%
COc1cc(OC)cc(C(=O)Nc2ccc(-n3cnnn3)c(C)c2)c1	-16.9%	-24.2%	14.1µM*	-8.3%	-6.7%
CCc1ccc2oc(-c3cccc(N)c3)nc2c1	-7.1%	10µM*	u	-3.7%	-4.9%
Cn1cccc1C(=O)N1CCC2(CCN(Cc3nccs3)CC2)CC1	1.3%	x	x	x	1.1%
O=C1CC(N2CCCCC2)C(=O)N1c1ccccc1 (stereo unspecified)	1.7%	39.8µM*	0.7%	-89.6%	6.4%
C=CC(=O)Oc1ccc(N2Cc3ccccc3C2=O)cc1	-27.6%	7.94µM*	x	x	x
Cc1ccc(-n2c(-c3cnccn3)n[nH]c2=S)c(Br)c1	u	0.1%	31.6µM*	0.3%	-18.3%
CC1OC(CC(=O)O)CC2=C1C(=O)c1c(O)cccc1C2=O (stereo unspecified)	u	1.58µM*	x	x	x
CCCCc1c(-c2ccccc2)ncn1CCc1ccccc1OC	-2.6%	-29.6%	x	x	x
COc1cccc(-n2ccnc2SCC(=O)Nc2ccc(Cl)c(Cl)c2)c1	-3.8%	x	x	x	x
Cc1ccc(C23CC4CC(CC(C(=O)N5CCN(C)CC5)(C4)C2)C3)cc1	-2.4%	-9.6%	0.6%	-5.5%	9.8%
O=C(/C=C/c1cccs1)N1CCc2ccccc21	u	x	14.1µM*	-48.5%	-9.5%
CC(=O)N1c2ccc(S(=O)(=O)Nc3ccc(Cl)cc3C)cc2CC1C (stereo unspecified)	-2.0%	x	x	x	x
C/C(Cn1nnc([N+](=O)[O-])n1)=N\NC(=O)c1ccncc1	1.1%	3.5%	-0.1%	3.6%	19.9µM*
CCC(=O)N1CCc2cc(S(=O)(=O)NCCC(=O)NCc3ccc(OC)cc3)ccc21	-4.2%	x	x	x	x
O=C(Nc1sc2c(c1C(=O)NCC1CCCO1)CCC2)c1cc(=O)c2cc(Cl)ccc2o1 (stereo unspecified)	-0.4%	x	x	x	x
